Assay results reported in PubChem BioAssay AID1159580 (chemical genetic matrix, 2015).
Hit rate of the full screen: of about 5,500 compounds, about 2,000 (36%) were called active. Not shown: some 18% with an inconclusive outcome. Rule as the data show it: active = normalized growth mostly below about 0.91 (no sharp cut-off); inconclusive = no clear call, values can overlap the other calls; inactive = mostly above about 0.92. Some of the results follow.

Test: chemical genetic growth profiling, strain panel (AID 1159580);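 also: tested at 20 µM; growth read once vehicle control cultures reached saturation at 30 °C; 1 = growth at the plate median or of vehicle wells; lower values mean less growth of the strain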
Settings: S. cerevisiae deletion strains, growth OD
[1] = locus YHR030C, strain SLT2, hits give low values
[2] = locus YHR079C, strain IRE1, hits give low values
[3] = locus YJL095W, strain BCK1, hits give low values
[4] = locus YJR066W, strain TOR1, hits give low values
[5] = locus YLR113W, strain HOG1, hits give low values
[6] = locus YNL183C, strain NPR1, hits give low values
[7] = locus YOR231W, strain MKK1, hits give low values
[8] = locus YPL256C, strain CLN2, hits give low values

Measured: normalized growth

NC(=NC(=O)c1ccc(Cl)cc1)c1cccs1
inactive: locus YAR019C, strain CDC15, hits give low values 0.944 | locus YBL105C, strain PKC1, hits give low values 0.964 | locus YBR135W, strain CKS1, hits give low values 0.95 | locus YBR136W, strain MEC1, hits give low values 0.949 | locus YBR160W, strain CDC28, hits give low values 0.951 | locus YDL017W, strain CDC7, hits give low values 0.964 | locus YDL028C, strain MPS1, hits give low values 0.933 | locus YDL101C, strain DUN1, hits give low values 0.969 | locus YDL108W, strain KIN28, hits give low values 0.946 | locus YDL132W, strain cdc53, hits give low values 0.951 | locus YDL214C, strain PRR2, hits give low values 0.8 | locus YDR052C, strain DBF4, hits give low values 0.96 | locus YDR054C, strain cdc34, hits give low values 0.951 | locus YDR226W, strain ADK1, hits give low values 0.951 | locus YDR477W, strain SNF1, hits give low values 0.828 | locus YER123W, strain YCK3, hits give low values 0.81 | locus YER133W, strain GLC7, hits give low values 0.775 | locus YFL009W, strain cdc4, hits give low values 0.954 | locus YFL029C, strain CAK1, hits give low values 0.949 | locus YFR003C, strain YPI1, hits give low values 0.959 | locus YFR019W, strain FAB1, hits give low values 0.938 | locus YFR028C, strain CDC14, hits give low values 0.948 | locus YGR040W, strain KSS1, hits give low values 0.833 | locus YGR052W, strain FMP48, hits give low values 0.794 | locus YGR092W, strain DBF2, hits give low values 0.533 | [1] 0.902 | [2] 0.698 | locus YHR082C, strain KSP1, hits give low values 0.934 | locus YHR205W, strain SCH9, hits give low values 0.798 | locus YIL147C, strain SLN1, hits give low values 0.956 | [3] 0.795 | locus YJL128C, strain PBS2, hits give low values 0.921 | locus YJL157C, strain FAR1, hits give low values 0.833 | locus YJR016C, strain ILV3, hits give low values 0.957 | locus YJR066W, strain TOR1 (second series), hits give low values 0.904 | [4] 0.884 | locus YKL048C, strain ELM1, hits give low values 0.901 | locus YKL067W, strain YNK1, hits give low values 0.824 | locus YKL101W, strain HSL1, hits give low values 0.877 | locus YKL193C, strain SDS22, hits give low values 0.942 | locus YKL203C, strain TOR2, hits give low values 0.9 | locus YLR133W, strain CKI1, hits give low values 0.83 | locus YLR403W, strain SFP1, hits give low values 0.789 | locus YML070W, strain DAK1, hits give low values 0.774 | locus YMR001C, strain CDC5, hits give low values 0.948 | locus YMR205C, strain PFK2 (second series), hits give low values 0.836 | locus YMR277W, strain FCP1, hits give low values 0.942 | locus YNL006W, strain LST8, hits give low values 0.97 | locus YNL020C, strain ARK1, hits give low values 0.821 | locus YNL161W, strain CBK1, hits give low values 0.95 | [6] 0.721 | locus YNL207W, strain RIO2, hits give low values 0.949 | locus YNL222W, strain SSU72, hits give low values 0.957 | locus YNL307C, strain MCK1 (second series), hits give low values 0.82 | locus YOL078W, strain AVO1, hits give low values 0.944 | locus YOL136C, strain PFK27, hits give low values 0.774 | locus YOR061W, strain CKA2, hits give low values 0.82 | locus YOR119C, strain RIO1, hits give low values 0.834 | [7] 0.734 | locus YOR329C, strain SCD5, hits give low values 0.949 | locus YPL031C, strain PHO85, hits give low values 0.8 | locus YPL153C, strain RAD53, hits give low values 0.844 | locus YPL204W, strain HRR25, hits give low values 0.806 | locus YPL209C, strain IPL1, hits give low values 0.955 | locus YPR025C, strain CCL1, hits give low values 0.953 | locus YPR106W, strain ISR1, hits give low values 0.932 | locus YPR111W, strain DBF20, hits give low values 0.915 | strain NNK1, hits give low values 0.932 | strain TSCII, hits give low values 0.939
active: [5] 0.607 | [8] 0.67

O=C(O)CCCO
inactive: [1] 1.05 | [2] 1.05 | [3] 1.01 | [4] 0.976 | [5] 1.02 | [6] 0.983 | [7] 1.02 | [8] 1.01
